Assay results published in PubChem BioAssay (Tox21).
A number with no mark means an inactive call. Inconclusive results are not listed. A call without a number means that no potency is given here. Activity calls are given as the source filed them. Unless noted, the call rests on the fitted dose curve; in most records, active means well fitted curve in the direction sought with a large enough effect in the repeat runs; inconclusive means weak or mixed curves; inactive means no such curve, though single readings can be large; an effect the other way counts as inactive or inconclusive.

Assays:
[1] = qHTS assay for small molecules that induce genotoxicity in human embryonic kidney cells expressing luciferase-tagged ATAD5 (AID 651632); further: nearly all actives have a fitted effect of over 15% in size
Procedure, shortened: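 ATAD5-luc HEK293T, 2,000 cells/well; cpd or DMSO pin-transferred; 16 hr, 37C/5% CO2; Amplite 30 min RT; luminescence.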

[2] = qHTS assay for small molecule agonists of the p53 signaling pathway - cell viability (AID 651633; calls by dose curve;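 further: p53RE-bla HCT reporter cells with a stable beta-lactamase p53 reporter; series mostly up to about 83 µM; nearly all actives have a fitted effect of over 30% in size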)
Procedure, shortened: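 Viability counter-read: CellTiter-Glo luminescence (30 min, room temperature) in the same p53RE-bla plates. These plates had been exposed to compounds for 16 h at 37 C.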

[3] = qHTS assay for small molecules that induce genotoxicity in human embryonic kidney cells expressing luciferase-tagged ATAD5 - cell viability (AID 651634; calls by dose curve; further: nearly all actives have a fitted effect of over 25% in size)
Procedure, shortened: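 Fluorescence from CellTiter-Fluor, reporting protease activity within live cells, served as the viability read-out. HEK293T cells carrying luciferase-tagged ATAD5 had been treated with compound for 15.5 hr at 37C.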

[4] = qHTS assay for small molecule disruptors of the mitochondrial membrane potential - cell viability (AID 720634; calls by dose curve;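 further: human HepG2 liver cancer cells; series mostly up to about 83 µM; nearly all actives have a fitted effect of over 20% in size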)
Procedure, shortened: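 Cells: HepG2, 2,000/well, attached overnight. Compound 1 hr, 37 C/5% CO2. +m-MPI dye, +CellTiter-Glo 30 min RT. Readout: luminescence (ATP).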

[5] = qHTS assay for small molecule disruptors of the mitochondrial membrane potential (AID 720635); further: potency means the concentration at half of the fitted maximal effect
Procedure, shortened: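 Mitochondrial membrane potential tracked with Mito-MPS dye, red aggregates (ex 540/em 590 nm) against green monomers (ex 490/em 535 nm). Compound treatment 1 hr at 37C, dye 30 min in HepG2.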

[6] = qHTS assay to test for compound auto fluorescence at 590 nm (red) in HepG2 cells (AID 720674)
Procedure, shortened: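 Red autofluorescence (Ex/Em 540/590 nm, Rose Bengal sodium equivalents) was measured in HepG2 cells, 2,000 per well in MEM plus 10% FBS, plated overnight at 37 C. Readings were taken 1 hr after adding 23 nL compound or DMSO, at 37 C and 5% CO2.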

[7] = qHTS assay to test for compound auto fluorescence at 535 nm (green) in HepG2 cells (AID 720675)
[8] = qHTS assay to test for compound auto fluorescence at 460 nm (blue) in HEK293 cells (AID 720678)
Procedure, shortened: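 Cells were seeded and left to adhere for 4-5 hr at 37C. Compounds were then pin-transferred. After an overnight incubation at 37C under 5% CO2, intrinsic fluorescence at 405/460 nm was measured and referenced to triamterene.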

[9] = qHTS assay to test for compound auto fluorescence at 590 nm (red) in HEK293 cells (AID 720679)
Procedure, shortened: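 Each well held 2,000 HEK293 cells in medium containing 10% dialyzed FBS. Following 4-5 hr attachment at 37C, 23 nL test compound or DMSO was added; plates sat overnight, and red fluorescence (540/590nm) was recorded.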

[10] = qHTS assay to test for compound auto fluorescence at 535 nm (green) in HEK293 cells (AID 720680)
[11] = qHTS assay to test for compound auto fluorescence at 460 nm (blue) in HEK293 cell free culture (AID 720681)
Procedure, shortened: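 Blue fluorescence (Ex 405/Em 460 nm, triamterene-equivalent) was read immediately after pin transfer of compound or DMSO into medium (DMEM, 10% FBS) without cells.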

[12] = qHTS assay to test for compound auto fluorescence at 535 nm (green) in HEK293 cell free culture (AID 720682)
Procedure, shortened: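 Intrinsic compound fluorescence is measured in culture medium containing 10% FBS, with excitation at 485 nm and detection at 535 nm, referenced to fluorescein.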

[13] = qHTS assay to test for compound auto fluorescence at 590 nm (red) in HEK293 cell free culture (AID 720683)
Procedure, shortened: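 Red-channel autofluorescence of compounds in culture medium (DMEM, 10% FBS), no cells, measured at 540/590 nm. Rose Bengal sodium is the reference fluorophore for equivalence.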

[14] = qHTS assay to test for compound auto fluorescence at 590 nm (red) in HepG2 cell free culture (AID 720684)
Procedure, shortened: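 Steps: dispense MEM/10% FBS medium, no cells; pin compound or DMSO vehicle; read red channel, Ex/Em 540/590 nm. Output given as Rose Bengal sodium equivalents.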

[15] = qHTS assay to test for compound auto fluorescence at 460 nm (blue) in HepG2 cell free culture (AID 720685)
Procedure, shortened: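 Compound (23 nL) or DMSO pinned into cell-free MEM with 10% FBS; blue fluorescence read at 405/460 nm excitation/emission, expressed as auto-fluorescence equivalency to triamterene.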

[16] = qHTS assay to test for compound auto fluorescence at 460 nm (blue) in HepG2 cells (AID 720687)
Procedure, shortened: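 Blue-channel autofluorescence (Ex/Em 405/460 nm, triamterene-equivalent) was measured after 1 hr compound exposure at 37 C, 5% CO2. Cells were HepG2, plated overnight at 37 C in MEM plus 10% FBS.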

[17] = target: Glucocorticoid receptor (Homo sapiens) (UniProt P04150); assay: qHTS assay to identify small molecule agonists of the glucocorticoid receptor (GR) signaling pathway (AID 720691; active means well fitted activation curve with a large enough effect in the signal ratio in the repeat runs, not every such curve was filed as active; the % refers to the signal ratio)
Sequence of Glucocorticoid receptor (Homo sapiens) (P04150 whole entry, looked up): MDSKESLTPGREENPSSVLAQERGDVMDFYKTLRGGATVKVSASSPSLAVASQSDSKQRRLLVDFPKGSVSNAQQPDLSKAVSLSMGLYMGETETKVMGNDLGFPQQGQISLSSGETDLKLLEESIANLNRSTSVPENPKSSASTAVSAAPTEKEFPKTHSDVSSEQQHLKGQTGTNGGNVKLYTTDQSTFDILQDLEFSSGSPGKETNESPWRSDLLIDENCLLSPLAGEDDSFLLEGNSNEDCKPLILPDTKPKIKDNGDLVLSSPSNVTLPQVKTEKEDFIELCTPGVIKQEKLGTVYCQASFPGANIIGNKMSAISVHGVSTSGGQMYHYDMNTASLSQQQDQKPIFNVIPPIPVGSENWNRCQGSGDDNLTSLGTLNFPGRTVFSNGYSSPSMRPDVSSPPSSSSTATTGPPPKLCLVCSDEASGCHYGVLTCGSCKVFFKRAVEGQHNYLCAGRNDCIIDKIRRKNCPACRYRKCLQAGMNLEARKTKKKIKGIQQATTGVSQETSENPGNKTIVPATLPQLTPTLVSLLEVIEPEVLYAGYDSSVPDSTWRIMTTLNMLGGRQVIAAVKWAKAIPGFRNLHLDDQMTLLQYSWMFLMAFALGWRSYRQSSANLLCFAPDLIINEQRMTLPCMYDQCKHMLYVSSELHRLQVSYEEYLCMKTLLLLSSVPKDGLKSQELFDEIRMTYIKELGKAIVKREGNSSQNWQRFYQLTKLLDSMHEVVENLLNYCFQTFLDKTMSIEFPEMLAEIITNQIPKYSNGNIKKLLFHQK
Procedure, shortened: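 Fluorescence intensity from LiveBLAzer B/G FRET substrate (2 h, room temperature) reports beta-lactamase expression driven by the glucocorticoid response element in GR-bla HeLa cells after 18 h compound exposure at 37 C.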

[18] = target: Glucocorticoid receptor (Homo sapiens) (UniProt P04150); assay: qHTS assay to identify small molecule antagonists of the glucocorticoid receptor (GR) signaling pathway (AID 720692; active means well fitted inhibition curve with a large enough effect in the signal ratio in the repeat runs, not every such curve was filed as active; the % refers to the signal ratio)
Procedure, shortened: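 HeLa GR-bla cells; cmpd + dex 5 nM final, 18 h 37 C; LiveBLAzer B/G FRET substrate 2 h RT; fluorescence intensity read. Antagonist mode, qHTS.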

[19] = qHTS assay to test for compound auto fluorescence at 535 nm (green) in HepG2 cell free culture (AID 720686)
[20] = qHTS assay for small molecule agonists of the p53 signaling pathway (AID 651631; calls by dose curve; further: nearly all actives have a fitted effect of over 15% in size)
Procedure, shortened: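 Fluorescence intensity from cleaved LiveBLAzer B/G substrate (2 h, room temperature) served as the signal. Beforehand, HCT-116 reporter cells bearing p53 response elements were treated 16 h at 37 °C with DMSO-dissolved compounds.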

Compound	Potency [1]	Potency [2]	Potency [3]	Potency [4]	Potency [5]	outcome [6]	outcome [7]	Potency [8]	outcome [9]	outcome [10]	Potency [11]	outcome [12]	outcome [13]	outcome [14]	Potency [15]	Potency [16]	Potency [17]	Potency [18]	outcome [19]	Potency [20]
Cc1occc1S	inactive	inactive	inactive	inactive	inactive	inactive	inactive	inactive	inactive	inactive	inactive	inactive	inactive	inactive	inactive	inactive	inactive	inactive		
CCOc1ccc2[nH]cc(C(=O)NCc3ccccc3)c(=O)c2n1	inactive	inactive	inactive	inactive		inactive	inactive	inactive	inactive	inactive	inactive	inactive	inactive	inactive	inactive				inactive	
Oc1ccc(O)c2c(O)cccc12			inactive	inactive		inactive		inactive	inactive	inactive	inactive	inactive	inactive	inactive		inactive	inactive			inactive
SC1CCCC1	inactive	inactive	inactive	inactive	inactive	inactive	inactive	inactive	inactive	inactive	inactive	inactive	inactive	inactive					inactive	
O=C1c2cccc(O)c2C(=O)c2c(O)cc(CO)cc21	inactive	inactive	inactive	inactive	864 nM (active)	inactive	inactive	inactive	inactive	inactive	inactive	inactive	inactive	inactive	inactive	inactive	inactive		inactive	
O=C(CCN1CCN2CCCC2C1)N1c2ccccc2Sc2ccc(Cl)cc21 (stereo unspecified)	inactive	inactive	inactive	inactive		inactive	inactive	inactive	inactive	inactive	inactive	inactive	inactive	inactive	inactive		inactive	inactive	inactive	
